# Test results published in ChEMBL document CHEMBL1157539, “Thousands of chemical starting points for antimalarial lead identification” (Nature, 2010).
# Test system: HepG2
# Assay: GSK_TCMDC: Percent inhibition of human HepG2 cell line. Test compounds present at 10uM.
# Type: functional
row,Structure (SMILES),Inhibition
1,COc1ccc2c(=NN=Cc3ccccc3F)cc(C)[nH]c2c1,4%
2,O=C(/C=C/c1ccc(Cl)c(Cl)c1)NCCCCCN1CCCN(C(=O)Nc2ccc(F)c(Cl)c2)CC1,31%
3,Cn1c(Nc2cc(C(C)(C)C)on2)nc2cc(Nc3ccnc(Nc4cccc(CS(C)(=O)=O)c4)n3)ccc21,63%
4,CCNc1cc(C(=O)N[C@@H](Cc2ccccc2)[C@H](O)CNC23CCC(CC2)C3)cc(N2CCCCS2(=O)=O)c1.Cl,22%
5,COc1ccc2nccc([C@@H](O)CN3CCC(NC(=O)c4ccc(CN5CCN(c6cccc(C)c6)CC5C)cc4)CC3)c2c1 (some centres undefined),50%
6,CCCNCc1ccc(-c2ccc(CN(C(=O)c3nn(-c4ccccc4)nc3C)C3CCOCC3)cc2)nc1.O=C(O)C(F)(F)F,14%
7,O=C(Nc1ccc(F)cc1F)NC1CCN(CCCCCNC(=O)C2CC2c2ccc(Cl)c(Cl)c2)CC1 (centres undefined),41%
8,O=C(/C=C/c1ccc(Cl)c(Cl)c1)NCCCCCN1CCC(NC(=O)c2ccc(F)cc2F)CC1,17%
9,COc1cccc(CC(=O)N2CCC(n3c(C)nc4ccc(F)cc43)CC2)c1,0%
10,O=C(/C=C/c1ccc(Cl)c(Cl)c1)N1CCC(CCN2CCc3[nH]c4ccccc4c3C2)CC1.O=C(O)C(F)(F)F,22%
11,COc1ccccc1CCC(C)(C)NC(=O)CC(CCc1ccccc1)Nc1ccc(C#N)c2ccccc12 (centres undefined),6%
12,COc1c(CCNCCCCNCCc2cc(Cl)c3ccccc3c2OC)cc(Cl)c2ccccc12.CS(=O)(=O)O,99%
13,Cc1cc(N[C@@H](CC(C)C)C(=O)NCc2cccc(F)c2)nc(Nc2ccccc2)n1.O=C(O)C(F)(F)F,0%
14,CCC(Cc1ccccc1)c1cc(O)c(Cc2ccc(-c3ccccc3)cc2)c(=O)o1 (centres undefined),3%
15,CC(C)Nc1ccc(Nc2ccnc3cc4ccccc4cc23)cc1,37%
16,COc1ccc(Nc2nc(NC3CCN(Cc4ccccc4)CC3)cc(-c3ccncc3)n2)cc1,26%
17,Cc1cccc2nc(-c3ccc(-c4cccc(NC(=O)C(=O)c5cccn5C)c4)cc3)[nH]c12,30%

row,Structure (SMILES),Inhibition
1,O=C(/C=C/c1ccc(Cl)c(Cl)c1)NCCCCCN1CCC(NC(=O)Nc2ccc(Cl)c(C(F)(F)F)c2)CC1,76%
2,Br.CCCc1cccc(C)c1OCCCON1C(=N)N=C(N)NC1(C)C,57%
3,CC(C)N1CCC(Oc2ccc(CN3CCN(C(c4ccccc4)c4ccc(Cl)cc4)CC3)cc2)CC1.Cl (centres undefined),44%
4,CC(C)(C)OC(=O)NCc1ccc(Nc2nnc(-c3ccc(OCC(=O)NCc4cc(C(F)(F)F)cc(C(F)(F)F)c4)c([N+](=O)[O-])c3)o2)cc1,24%
5,COc1ccc2nccc([C@@H](O)CN3CCC(NC(=O)c4cc5c(F)cc(F)cc5[nH]4)CC3)c2c1.CS(=O)(=O)O,33%
6,COc1cc2nc(N3CCC(CNC(=O)c4ccc(-c5ccc(-c6noc(C)n6)cc5C)cc4)CC3)nc(N)c2cc1OC,99%
7,O=C(Nc1cccc(-c2ccc(-c3nc4ccccc4[nH]3)cc2)c1)c1ccncc1,30%
8,CN1CC[C@@H](Oc2cc(CNC(=O)c3ccc(-c4ccc(Cl)cc4)s3)ccc2C(F)(F)F)C1.Cl,40%
9,c1ccc(CNc2nc(NCCc3c[nH]cn3)nc(N3CCCC4CCCCC43)n2)cc1 (centres undefined),0%
10,O=C(NCC1CCN(Cc2cccc(C(F)(F)F)c2)C1)c1cc(-c2cccc(F)c2)cs1.O=C(O)C(F)(F)F (centres undefined),19%
11,CCCCOc1ccc(-n2c(Nc3ccccc3)nc3cc(S(N)(=O)=O)ccc32)cc1,0%
12,N#Cc1ccc(N/C(=N\c2ccc(-c3ccccc3)cc2)NCCc2c[nH]c3ccccc23)c(O)c1,6%
13,c1ccc(Oc2ccc(Nc3ccnc4cc(-c5csc(CNCCN6CCOCC6)n5)ccc34)cc2)cc1,0%
14,CC[C@H](NC(=O)c1c(CCCN2CCN(c3ccccc3)CC2)c(-c2ccccc2)nc2cc(O)ccc12)c1ccccc1,12%
15,CCN(CC)CCN(Cc1ccc(-c2ccc(C(F)(F)F)cc2)nc1)C(=O)Cn1c(SCc2ccc(F)cc2)nc(=O)c2sccc21.O=C(O)C(O)C(O)C(=O)O,43%
16,CCNc1cc(C)nc(Nc2ccc(NC(=O)c3c(F)cccc3Cl)cc2)n1,49%
17,COc1ccc(-c2nccc(NC(=N)NCc3ccccc3)n2)cc1,27%
